Where “and” joins values, the source holds several entries; their conditions need not be identical. Identical values can stand only once. More than one record can exist for a structure, and the calls need not agree. Calls of active or inactive are those of the source. A call without a number means that no potency is given here. Unless noted, calls come from the whole dose curve; as a rule, active = well fitted curve in the direction sought with a large enough effect in the repeat runs; inconclusive = weak or mixed curves; inactive = no such curve, though single readings can be large; an effect the other way counts as inactive or inconclusive.
What was measured:
[1] = qHTS assay to identify small molecule antagonists of the thyroid receptor (TR) signaling pathway - cell viability counter screen (AID 743064); note: nearly all actives have a fitted effect of over 50% in size; note: potency is the fitted concentration of half-maximal effect
How it was run: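 GH3.TRE-Luc cells, 4 h pre-plating; cpd + T3 1 nM final; 37 °C 23.5 h; CellTiter-Fluor 30 min; fluorescence read.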

[2] = qHTS assay to identify small molecule antagonists of the thyroid receptor (TR) signaling pathway (AID 743065); note: nearly all actives have a fitted effect of over 55% in size; note: potency is the fitted concentration of half-maximal effect
How it was run: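 GH3.TRE-Luc rat pituitary cells carrying two TR response elements driving luciferase were plated for 4 h, given compound plus 1 nM T3 (final), and incubated 23.5 h at 37 C. ONE-Glo luminescence measured reporter inhibition; CellTiter-Fluor fluorescence tracked cytotoxicity.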

[3] = system: thyroid hormone receptor (rat, GH3 cells); experiment: qHTS assay to identify small molecule agonists of the thyroid receptor (TR) signaling pathway (AID 743066; calls by dose curve)
[4] = biological target: Estrogen receptor (Homo sapiens) (UniProt P03372); experiment: qHTS assay to identify small molecule antagonists of the estrogen receptor alpha (ER-alpha) signaling pathway (AID 743069; active = well fitted curve in the direction sought with a large enough effect in the signal ratio in the repeat runs, not every such curve was filed as active; inconclusive = weak or mixed curves, or effect the other way; inactive = no such curve, though single readings can be large or run the other way; the % refers to the signal ratio)
How it was run: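 Estradiol-stimulated ER-alpha-UAS-bla HEK293 cells, 18 hr compound exposure at 37C. LiveBLAzer B/G substrate, 2 hr RT, fluorescence read.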

[5] = qHTS assay to identify small molecule antagonists of the estrogen receptor alpha (ER-alpha) signaling pathway - cell viability counter screen (AID 743074; calls by dose curve;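 note: HEK293 cells carrying ER-alpha-UAS-bla reporter stimulated with 17beta-estradiol; nearly all actives have a fitted effect of over 45% in size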; note: potency is the fitted concentration of half-maximal effect)
[6] = biological target: Estrogen receptor (Homo sapiens) (UniProt P03372); experiment: qHTS assay to identify small molecule agonists of the estrogen receptor alpha (ER-alpha) signaling pathway (AID 743075; calls by dose curve;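 note: HEK293 GripTite cells with ER-alpha and UAS-driven beta-lactamase reporter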; note: potency is the fitted concentration of half-maximal effect)
[7] = biological target: Estrogen receptor (Homo sapiens) (UniProt P03372); experiment: qHTS assay to identify small molecule agonists of the estrogen receptor alpha (ER-alpha) signaling pathway using the BG1 cell line (AID 743079); details: BG1Luc4E2 cells, ERE-luciferase agonist, 22 h; note: nearly all actives have a fitted effect of over 20% in size; note: potency is the fitted concentration of half-maximal effect
[8] = qHTS assay to identify small molecule antagonists of the estrogen receptor alpha (ER-alpha) signaling pathway using the BG1 cell line (AID 743080; calls by dose curve;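 note: BG1 cells stimulated with 17beta-estradiol alongside compound; nearly all actives have a fitted effect of over 25% in size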; note: potency is the fitted concentration of half-maximal effect)
How it was run: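 BG1-Luc-4E2 cells (endogenous full-length ER-alpha, stable 4×ERE-luciferase) were starved 5 days in phenol-red-free medium with 10% charcoal-stripped FBS, plated 24 h, then given compound plus 17beta-estradiol for 21.5 h at 37 C; ONE-Glo luminescence read after 30 min.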

[9] = qHTS assay to identify small molecule antagonists of the estrogen receptor alpha (ER-alpha) signaling pathway using the BG1 cell line - cell viability counter screen (AID 743081);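 note: compound given together with 17beta-estradiol as the ER stimulus; nearly all actives have a fitted effect of over 45% in size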
[10] = biological target: Aromatase (Homo sapiens) (UniProt P11511); experiment: qHTS assay to identify aromatase inhibitors (AID 743083); note: nearly all actives have a fitted effect of over 55% in size; note: potency is the fitted concentration of half-maximal effect
Chain of Aromatase (Homo sapiens) (P11511 whole entry, looked up): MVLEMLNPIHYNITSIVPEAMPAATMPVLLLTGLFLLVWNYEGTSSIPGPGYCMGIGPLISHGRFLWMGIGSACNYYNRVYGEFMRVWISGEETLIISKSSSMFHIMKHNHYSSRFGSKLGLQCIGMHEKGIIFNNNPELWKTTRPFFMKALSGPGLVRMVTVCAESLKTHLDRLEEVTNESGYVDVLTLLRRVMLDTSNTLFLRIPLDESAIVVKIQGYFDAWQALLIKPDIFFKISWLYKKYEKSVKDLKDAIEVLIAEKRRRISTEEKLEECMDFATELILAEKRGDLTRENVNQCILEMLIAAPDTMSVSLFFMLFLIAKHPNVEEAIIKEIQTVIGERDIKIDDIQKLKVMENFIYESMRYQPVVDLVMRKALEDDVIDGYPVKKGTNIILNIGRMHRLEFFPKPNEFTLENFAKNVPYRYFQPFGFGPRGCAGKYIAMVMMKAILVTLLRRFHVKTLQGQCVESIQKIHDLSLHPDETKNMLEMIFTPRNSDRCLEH

Chain of Estrogen receptor (Homo sapiens) (P03372 whole entry, looked up): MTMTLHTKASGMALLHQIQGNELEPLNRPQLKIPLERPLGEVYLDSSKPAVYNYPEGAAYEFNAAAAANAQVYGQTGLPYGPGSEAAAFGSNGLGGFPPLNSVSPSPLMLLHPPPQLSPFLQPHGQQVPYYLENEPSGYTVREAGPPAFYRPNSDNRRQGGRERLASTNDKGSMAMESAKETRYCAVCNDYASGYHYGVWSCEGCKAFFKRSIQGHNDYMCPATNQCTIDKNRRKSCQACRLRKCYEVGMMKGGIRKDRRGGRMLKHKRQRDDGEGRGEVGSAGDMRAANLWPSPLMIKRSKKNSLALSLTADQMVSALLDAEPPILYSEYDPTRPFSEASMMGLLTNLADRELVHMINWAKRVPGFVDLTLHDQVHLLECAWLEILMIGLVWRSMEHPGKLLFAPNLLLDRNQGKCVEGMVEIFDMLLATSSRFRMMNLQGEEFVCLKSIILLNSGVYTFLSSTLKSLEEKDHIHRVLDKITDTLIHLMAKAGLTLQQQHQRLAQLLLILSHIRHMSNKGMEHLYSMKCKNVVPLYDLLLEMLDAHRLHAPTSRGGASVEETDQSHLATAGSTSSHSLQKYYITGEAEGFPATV

Compound	Potency [1]	Potency [2]	Potency [3]	Potency [4]	Potency [5]	Potency [6]	activation ([7]; at 95 µM (top of the series))	Potency [8]	Potency [9]	Potency [10]	activation ([7]; at 70.3 µM (top of the series))	Potency [7]
CCCCCCCC(=O)Cl	inactive	inactive	inactive	inactive	inactive	inactive	-1.47% (inactive)	inactive	inactive	inactive		
COc1cc(CC(C)N)cc(OC)c1OC (configuration not stated)	inactive	inactive	inactive	inactive		inactive	-7.73% (inactive)	inactive		inactive		
CCCN1CCC[C@@H]2Cc3nc(N)ncc3C[C@H]21	inactive	inactive	inactive	inactive	inactive	inactive		inactive	inactive	inactive	-11.9% (inactive)	
NC(=O)OCCCc1ccccc1	inactive	inactive	inactive	inactive	inactive	inactive		inactive	inactive	inactive	2.88% (inactive)	
CCSC(=O)Cl	inactive	inactive	inactive	inactive	inactive	inactive		inactive	inactive	inactive		
C/C=C/CC#N	inactive	inactive	inactive	inactive		inactive		inactive	inactive	inactive		
NNC(N)=O	inactive	inactive	inactive	inactive	inactive	inactive	-3.44% (inactive)	inactive	inactive	inactive		
O=C1C2CC=CCC2C(=O)N1SC(Cl)(Cl)Cl (configuration not stated)	6.68 µM (active) and 2.39 µM (active)	2.98 µM (active) and 68.3 µM (active) and 1.69 µM (active)	inactive	inactive		inactive and 48.2 µM [activator] (active)		26.6 µM (active)	inactive	13.3 µM (active) and inactive and 3.01 µM (active)		
Cc1cc(OC(=O)N(C)C)nn1C(=O)N(C)C	inactive	inactive	inactive	inactive		inactive		inactive	inactive	inactive	-8.77% (inactive)	
CCNc1nc(NCC)nc(SC)n1	inactive	inactive	inactive	inactive	inactive	inactive		inactive	inactive	inactive	-15.9% (inactive)	
BrCc1ccc(Br)cc1	inactive	inactive	inactive	inactive	inactive	inactive		inactive	inactive	inactive	-9.06% (inactive)	
Clc1nc(Cl)nc(Nc2ccccc2Cl)n1	inactive	inactive	inactive	inactive		inactive		inactive	inactive	inactive	9.21% (inactive)	
COc1cccc([C@@]2(O)CCCC[C@@H]2CN(C)C)c1	inactive	inactive	inactive	inactive	inactive	inactive		inactive	inactive	inactive	7.73% (inactive)	
CC(C)(C)c1cc(O)ccc1O	8.41 µM (active) and 68.6 µM (active) and 48.6 µM (active)	6.68 µM (active) and 61.1 µM (active) and 38.6 µM (active)	inactive	inactive	inactive and 26.8 µM (active)	inactive		inactive	inactive	inactive and 26.6 µM (active)		
CCOC(=O)C(Cl)Cc1cc(-n2nc(C)n(C(F)F)c2=O)c(F)cc1Cl (configuration not stated)	inactive	inactive	inactive	inactive	inactive	inactive		inactive	inactive	54.5 µM (active)		
C=CCCC#N	inactive	inactive	inactive	inactive	inactive	inactive		inactive	inactive	inactive	-1.77% (inactive)	
CCC1(c2ccccc2)CCC(=O)NC1=O (configuration not stated)	inactive	inactive	inactive	inactive	inactive	inactive		inactive		inactive	2.78% (inactive)	
Clc1ccc(C(Cl)(Cl)Cl)cn1	inactive	inactive	inactive	inactive	inactive	inactive			inactive	inactive	-9.37% (inactive)	
COc1ccc(C=O)cc1O	inactive	inactive	inactive	inactive	inactive	inactive	10.8% (inactive)	inactive	inactive	inactive		
CC[C@H](N)c1ccccc1	inactive	inactive	inactive	inactive		inactive		inactive	inactive	inactive	0.171% (inactive)	

Compound	Potency [1]	Potency [2]	Potency [3]	Potency [4]	Potency [5]	Potency [6]	activation ([7]; at 95 µM (top of the series))	Potency [8]	Potency [9]	Potency [10]	activation ([7]; at 70.3 µM (top of the series))	Potency [7]
CN(C)CCc1c[nH]c2cccc(OP(=O)(O)O)c12	inactive	inactive	inactive	inactive		inactive		inactive	inactive	inactive	-12.3% (inactive)	
CC1N=C(N)OC1c1ccccc1 (configuration not stated)	inactive	inactive	inactive	inactive		inactive		inactive		inactive	10.7% (inactive)	
CCOC(=O)CC(SP(=S)(OC)OC)C(=O)OCC (configuration not stated)	inactive	inactive	inactive	inactive	inactive	inactive		inactive	inactive	inactive		
S=C=S	inactive	inactive	inactive	inactive	inactive	inactive		inactive	inactive	inactive	-5.81% (inactive) and -2.85% (inactive)	
CCN(CC)C1CCCCC1	inactive	inactive	inactive	inactive	inactive	inactive		inactive	inactive	inactive	6.19% (inactive)	
[O-][Br+2]([O-])O	inactive	inactive	inactive	inactive	inactive	inactive		inactive	inactive	inactive	1.35% (inactive)	
O=C/C=C/c1ccco1	inactive	inactive	inactive	inactive	inactive	inactive		inactive	inactive	inactive	10.7% (inactive)	
CN=CNc1ccc(C)cc1C	inactive	inactive	inactive	inactive	inactive	inactive		inactive	inactive	inactive	15.7% (inactive)	
O=C(Cl)c1ccccc1	inactive	inactive	inactive	inactive	inactive	inactive	1.6% (inactive)	inactive	inactive	inactive		
BrCC1CO1 (configuration not stated)	inactive	inactive	inactive	inactive	inactive	inactive	8.58% (inactive)	inactive	inactive	inactive		
CCOC(=O)NC(C)(C)Cc1ccc(Cl)cc1	inactive	inactive	inactive	inactive		inactive		inactive	inactive	inactive	6.17% (inactive)	
CC(C)[C@]12CC(=O)[C@H](C)[C@H]1C2	inactive	inactive	inactive		inactive				inactive	inactive		
C=CC(=O)OCCN(C)C	inactive	inactive	inactive		inactive				inactive	inactive		
CON(C)C(=O)Nc1ccc(Br)cc1	inactive	inactive	inactive		inactive				inactive	inactive		
ClCCCCCCCl	inactive	inactive	inactive		inactive				inactive	inactive		
CC[C@@H](CO)NC(=O)[C@@H]1C=C2c3cccc4[nH]cc(c34)C[C@H]2N(C)C1	inactive	inactive	inactive		inactive	inactive		inactive	inactive	inactive	2.56% (inactive)	
O=C1CCCCC1Cl (configuration not stated)	inactive	inactive	inactive						inactive	inactive		
CN1COCN(Cc2cnc(Cl)s2)/C1=N\[N+](=O)[O-]	inactive	inactive	inactive						inactive	inactive		
O=C(O)C(F)(F)C(F)(F)C(F)(F)C(F)(F)C(F)(F)C(F)(F)F	inactive	inactive	inactive						inactive	inactive		
C#CC(C)(C)O	inactive	inactive	inactive						inactive	inactive		

Compound	Potency [1]	Potency [2]	Potency [3]	Potency [4]	Potency [5]	Potency [6]	activation ([7]; at 95 µM (top of the series))	Potency [8]	Potency [9]	Potency [10]	activation ([7]; at 70.3 µM (top of the series))	Potency [7]
CCC(=O)c1ccc(Cl)cc1	inactive	inactive	inactive		inactive				inactive	inactive		
CCOC(=O)N(C)N=O	inactive	inactive	inactive		inactive				inactive	inactive		
[P]#[In]	inactive	inactive	inactive		inactive				inactive	inactive		
CC(Cl)(Cl)Cl	inactive	inactive	inactive		inactive				inactive	inactive		
CC(C)(C)NC[C@H](O)c1ccc(O)cc1Cl	inactive	inactive	inactive		inactive				inactive	inactive		
CCCOC(=O)Cc1ccc(OCC(=O)N(CC)CC)c(OC)c1	inactive	inactive	inactive		inactive					inactive		
CCOC(=O)C(SP(=S)(OC)OC)c1ccccc1 (configuration not stated)	inactive	inactive	inactive		inactive				inactive	inactive		
CCCC(C)C1(CC)C(=O)N=C(S)NC1=O (configuration not stated)	inactive	inactive	inactive		inactive				inactive	inactive		
CC(C)N(Cc1ccccc1)C(=O)C(C)(C)C	inactive	inactive	inactive		inactive				inactive	inactive		
CCCCS(=O)(=O)Cl	inactive	inactive	inactive		inactive				inactive	inactive		
CCCCCCC1CCOC1=O (configuration not stated)	inactive	inactive	inactive		inactive				inactive	inactive		
CC(=NC#N)N(C)Cc1ccc(Cl)nc1	inactive	inactive	inactive		inactive				inactive	inactive		
Oc1ccc(Cc2ccc(O)cc2)cc1	inactive	inactive		inactive	inactive	15.6 µM [inconclusive] (active)		inactive	inactive	inactive		2.45 µM (active)
C[C@@H](N)[C@@H](O)c1ccccc1	inactive	inactive	inactive		inactive				inactive	inactive		
O=C(O)C(Cl)Br (configuration not stated)	inactive	inactive	inactive		inactive				inactive	inactive		
O=[N+]([O-])c1cccc(CCl)c1	inactive	inactive	inactive		inactive				inactive			
CCOC(=O)COc1ccc(Cl)cc1Cl	inactive	inactive	inactive		inactive				inactive			
NCC1(CC(=O)O)CCCCC1	inactive	inactive	inactive		inactive				inactive	inactive		
Cc1ccc(S(=O)(=O)N[C@@H](CCCCN)C(=O)CCl)cc1	16.8 µM (active)	13.3 µM (active)		inactive	inactive					inactive		
